Laboratory results reported in PubChem BioAssay AID1845 (The Scripps Research Institute Molecular Screening Center, 2009).
Out of some 290,000 compounds screened, about 490 (0.17%) were called active. The sample holds actives, similar compounds and a random draw of the others, so the mix is not that of the screen. Unmarked numbers belong to inactive results. Rule as the data show it: active = inhibition above about 37%; inactive = the rest.

assay: DNA intercalator displacement agents – biochemical, FID fluorescence, artefact control for HCV NS3 helicase inhibitor project, primary screen (AID 1845); details: DNA fluorescent intercalator displacement, at 7.9 µM, hits give high values;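 also: 0% = vehicle and 100% = reference compound; higher means more ethidium bromide displaced from hairpin DNA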

SMILES | inhibition
CC(=O)c1sc(N/N=C/c2ccc(C(C)C)cc2)nc1C | 4.61%
CCC1CCCCN1CCCNC(=O)Cn1nc(-c2ccccc2)ccc1=O (centres undefined) | 0.11%
Cc1cc(-c2nnc(CCC(=O)NC(c3ccccc3)c3ccccc3)o2)no1 | -7.1%
CC1CC(C)CN(S(=O)(=O)c2cccc3nonc23)C1 (centres undefined) | -7.76%
C#CCOCCOCCOCCNc1nc(N2CCN(C(=O)[C@H](C(C)C)n3cc(CCO)nn3)CC2)nc(N2CCN(C(=O)[C@H](C(C)C)n3cc(CCO)nn3)CC2)n1 | -49.9%
CCOc1ccc(C(O)Cn2c(=N)n(CCN3CCCCC3)c3ccccc32)cc1 (centres undefined) | 40.9% (active)
CC1CC(C)CN(CCCNC(=O)Cn2ncc3c([nH]c4ccccc43)c2=O)C1 (centres undefined) | 5.73%
CC1CN(C(=O)CCC(=O)NC2CCN(Cc3ccccc3)CC2)c2ccccc2O1 (centres undefined) | 2.82%
CCc1ccc(NC(=O)COC(=O)c2cccs2)cc1 | -15%
COc1ccc(C(=O)N2CCCCC2C(=O)Nc2ccc(-n3nc(C)cc3C)cc2)o1 (centres undefined) | -43.5%
CSc1ncc(C(=O)Nc2ccc(C)cc2C)c(C)n1 | -12.3%
Cc1ccccc1C(=O)N1CCN(c2ccc(NC(=O)c3cccs3)cc2)CC1 | -49.5%
CS(=O)(=O)N(CC(=O)N/N=C/c1ccccn1)c1ccc(Oc2ccccc2)cc1 | -33.5%
NC(=O)COC(=O)c1ccc2c(c1)C(=O)N(Cc1ccco1)C2=O | -2.94%
CN(C)C(=O)c1ccc(NC(=O)c2ccccc2-c2ccccc2)cc1 | -15.1%
NS(=O)(=O)c1ccc2nc(NC(=O)CS(=O)(=O)c3ccc(F)cc3)sc2c1 | -3.98%
CC(C)C[C@@H](COc1ccccc1)N1CCN(CC(C)C)CCC1=O | -13.2%
CCCNC(=O)c1cnc(-c2ccccc2)nc1-c1ccccc1 | -20.5%
O=C(c1cc(S(=O)(=O)N2CCOCC2)ccc1Cl)N1CCOCC1 | -0.42%
O=C(CCN1CCCO1)N1CCCC(N2CCN(c3cccc(C(F)(F)F)c3)CC2)C1 (centres undefined) | -34.6%
O=C(NCCN1CCN(C(=O)c2cccc([N+](=O)[O-])c2)CC1)C(=O)NCc1ccc(Cl)cc1 | -23.5%
Cc1cc(=O)[nH]c(Nc2cccc(Br)c2)n1 | -6.32%
NS(=O)(=O)c1ccc(CCNc2nc(C(F)(F)F)nc3ccccc23)cc1 | -2.69%
CC1CN(C(=O)CCC(=O)NCc2cccnc2)c2ccccc2O1 (centres undefined) | -10.2%
COc1ccc(CC(=O)Nc2cc(S(=O)(=O)N3CCCCC3)ccc2N2CCN(C)CC2)cc1 | 39.2% (active)

SMILES | inhibition
C#CCOCCOCCOCCNc1nc(N2CCN(C(=O)[C@H](CCC(=O)O)n3cc(C(N)CO)nn3)CC2)nc(N2CCN(C(=O)[C@H](Cc3ccc(O)cc3)n3cc(C(N)[C@H](C)CC)nn3)CC2)n1 (some centres undefined) | 6.75%
CCOC(=O)c1c(NC(=S)NC)sc2c1CCCC2 | -4.6%
C#CCOCCOCCOCCNc1nc(N2CCN(C(=O)[C@H](CCCCN)n3cc([C@@H](N)C(C)CC)nn3)CC2)nc(N2CCN(C(=O)[C@H](Cc3ccc(O)cc3)n3cc([C@@H](N)C(C)CC)nn3)CC2)n1 (some centres undefined) | 55.6% (active)
CCn1nnnc1SCC(=O)Nc1ccc(N(C)C)cc1 | -4.25%
O=C(CCN1C(=O)[C@H]2CC=CC[C@H]2C1=O)NCc1nc(-c2ccccc2)no1 | -33.7%
CCCCCCc1cc2cc(-c3nnc(-c4cccc(OC)c4)o3)c(=O)oc2cc1O | 0.28%
CCCNC(=O)c1ccc(N2CCC3(CC2)CC(c2ccc(Cl)cc2)=NO3)c([N+](=O)[O-])c1 | -20%
CC(C)(C)OC(=O)CNC(=O)c1[nH]cnc1C(=O)N[C@@H](Cc1ccccc1)C(=O)OCc1ccccc1 | -34.4%
CN1CCN(CCCNC(=O)c2ccc(/C=C3\Oc4ccccc4N(Cc4ccc(Cl)cc4)C3=O)cc2)CC1 | 40.6% (active)
CC(NC(=O)CNC(=O)Cc1cccc2ccccc12)c1ccc(S(N)(=O)=O)cc1 (centres undefined) | -27.1%
Cc1ccoc1C(=O)Nc1cccc(Oc2ccccc2)c1 | -5.38%
CC(C)C[C@H]1CN=C(Nc2ccccc2)N1CC1CCCCC1 | 3.71%
Cc1cc(C)n(CCNS(=O)(=O)c2ccc(Cl)cc2)n1 | -8.78%
CN(C)CCNC(=O)/C(=C/c1cccc([N+](=O)[O-])c1)NC(=O)c1ccccc1 | 14.4%
CCCCNC(=O)C1(O)c2ccccc2NC(=O)N1c1ccc(Cl)cc1 (centres undefined) | -11.7%
CC(=O)Nc1ccc(Nc2c3ccccc3nc3ccccc23)cc1 | 70.8% (active)
C#CCOCCOCCOCCNc1nc(N2CCN(C(=O)[C@H](Cc3ccc(O)cc3)n3cc(C(N)CC(C)C)nn3)CC2)nc(N2CCN(C(=O)[C@H](CCC(=O)O)n3cc(C(N)[C@H](C)CC)nn3)CC2)n1 (some centres undefined) | 17.7%
Cc1ccc2c(c1)N(CC(=O)N1CCC(O)CC1)C(=O)CO2 | -5.64%
COc1ccc(CNC(=O)C(c2ccc(O)cc2)N(Cc2ccco2)C(=O)c2snc(C(N)=O)c2N)cc1 (centres undefined) | -26.1%
O=CN1CCN(C(=O)c2ccc3c(c2)OCO3)CC1 | -1.4%
COc1ccc(CSc2nnnn2-c2ccc(O)cc2)cc1F | -6.37%
CN1CCN(c2ccc(S(=O)(=O)N3CCCCC3)cc2NC(=O)Cc2ccccc2F)CC1 | 17.4%
O=C1c2ccccc2C(=O)c2c1cccc2N1CCN(Cc2ccccc2)CC1 | 8.12%
CCN(CC)CCOc1ccc2c(c1)C(=NNC(=O)c1ccccn1)c1cc(OCCN(CC)CC)ccc1-2 | 98.8% (active)
